# Bioassay records from PubChem.
# This is a sample that favours compounds with a hit; in the whole collection about 5.8% have one here.
# KB-V1 MDR tox: KB-V1 MDR subline cytotoxicity; KB-V1 MDR cells viability, CellTiter-Glo, 72 h; Potency, µM (titrated, usually from 46.1 µM), most hits filed as cytotoxic; hit rate 3.4% among 400,000; AID 1347076; also: % is scaled to controls: 0 for no effect and ±100 for the full control effect; nearly all actives have a fitted effect of over 60% in size
#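 Potencies derive from concentration-effect curves fitted to normalized luminescence (CellTiter-Glo) of KB-V1 cells treated for 72 h at 37 degrees C in phenol-red-free DMEM containing 10% FBS.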
# SW480 rereplic: DNA re-replication induction in SW480 cells | SW480 DNA re-replication, Hoechst DNA content imaging, 48 h | Potency, µM (highest dose often 46.1 µM), for inactives: at the top dose re-replication activation, most hits filed as activators | hit rate 1.8% among 340,000 | AID 624297; also: % of control where 0% means no effect; nearly all actives have a fitted effect of over 55% in size
#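 First, 250 cells per well were seeded. Next, compound or vehicle (23 nL) was pinned in, plates sat 48 hr at 37 C. Finally Hoechst was added for 40 min before fluorescence scanning.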
# KB-3-1 cytotox: KB-3-1 parental cell cytotoxicity; hit rate 1.4% among 400,000; Potency, µM (series often up to 46.1 µM), actives largely listed as cytotoxic; AID 1347075; KB-3-1 viability, CellTiter-Glo ATP luminescence, 72 h; also: % is scaled to controls: 0 for no effect and ±100 for the full control effect; nearly all actives have a fitted effect of over 60% in size
#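 Cytotoxicity in the drug-sensitive parental line KB-3-1 was scored as loss of CellTiter-Glo luminescence following 72 h incubation with compound. Values come from curve fitting of normalized concentration-response data.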
# MCF10A rerep: DNA re-replication induction in MCF 10a cells; MCF 10A DNA re-replication, Hoechst nuclear intensity, 48 h; hit rate 2.9% among 350,000; Potency, µM (doses to about 46.1 µM), for inactives: top-dose activity, positive = re-replication, hits mostly activators; also: % of control where 0% means no effect; nearly all actives have a fitted effect of over 50% in size
# 12-LOX inh: blocks human arachidonate 12S-lipoxygenase; hit rate 1.1% among 580,000; P18054; purified 12hLO, xylenol orange hydroperoxide absorbance; Potency, µM (doses to about 108 µM), inactives show at the top dose activity change, negative = inhibition, most hits filed as inhibitors; also: % is scaled to controls: 0 for no effect and ±100 for the full control effect
#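 Hydroperoxide product was detected by ferrous iron/xylenol orange as the 573 to 405 nm absorbance ratio. Arachidonic acid at 40 uM (final) was turned over for 30 min at room temperature by 150 nM human 12hLO, pH 7.0 Hepes buffer, after 15 min compound preincubation.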
# PINK1 expr mod: changes PINK1 expression; PINK1 immunofluorescence, high-content cytometry, 24 h; Potency, µM (series often up to 76.6 µM), inactives show at the top dose activation (PINK1 increase), usual class: activators; hit rate 0.2% among 410,000; AID 624263; active = well fitted activation curve with a large enough effect; inconclusive = small, poorly fitted or top-dose-only effect; cell line not stated here; also: % of control where 0% means no effect; nearly all actives have a fitted effect of over 65% in size
#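 Compound titrations (5 concentrations, 24 h) on a stable cell line; DMSO and CCCP controls. Endpoint: fixed-cell PINK1 immunofluorescence with mitochondrial, cell and nuclear markers, scanned by microplate cytometer.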
# * marks the source's active call; other numbers are inactive results; i = inactive; ? = inconclusive; nt = no result shown; [ ] = dose if it differs, or a comment. Unless noted, calls follow the shape of the dose curve; as a rule, active = well fitted curve in the direction sought with a large enough effect; inconclusive = small, poorly fitted or top-dose-only effect, or another doubt; inactive = no such curve, though single readings can be large; an effect the other way counts as inactive or inconclusive. Potency is read from the fitted curve at half-maximal effect.
SMILES,KB-V1 MDR tox,SW480 rereplic,KB-3-1 cytotox,MCF10A rerep,12-LOX inh,PINK1 expr mod
CC1=NN(c2nc3ccccc3[nH]2)C(=O)C1Cc1ccccc1 (centres undefined),?,2.91µM*,?,?,nt,?
CCS(=O)(=O)N(CC(=O)Nc1cccc2ccccc12)c1ccc(OC)cc1,13µM*,-0.5%,i,4.2%,-8.2%,-0.6%
COc1ccc2c(C)c(CC(=O)Nc3ccc4c(c3)OCCO4)c(=O)oc2c1,nt,nt,nt,nt,-16.6%,nt
O=c1cc(N2CCCCC2)c(-c2ccccc2)nn1Cc1ccccc1Cl,i,1.9%,?,?,-16.9%,10.5%
CC1Cc2ccccc2N1c1ncnc2nc[nH]c12 (centres undefined),i,-10.9%,9.2µM*,23.7%,nt,-1.7%
CCCCN1C=C(C(=O)OC)C(c2ccccc2C(F)(F)F)C(C(=O)OC)=C1,i,9.2µM*,i,2.91µM*,-2.5%,3.1%
O=C(NCC1CCCO1)c1coc2nc3ccccc3nc12 (centres undefined),?,10.6%,i,20.6µM*,?,5.0%
Cc1oc2c(c1C(=O)NCc1cccnc1)C(=O)c1ccccc1C2=O,2.59µM*,18.7%,?,?,nt,3.0%
O=C(N/N=C/c1cccs1)c1n[nH]c2c1CCCC2,?,?,?,?,i,6.5%
CC(=O)Nc1ccc(C)cc1-c1nnc(SCC(=O)Nc2ccc(Cl)c(Cl)c2)[nH]c1=O,nt,nt,nt,nt,-22.5%,nt
Cc1nn(-c2ccc3nncn3n2)c2c1C(c1ccc(O)c(Cl)c1)CC(=O)N2 (centres undefined),nt,nt,nt,nt,3.4%,nt
COc1ccc(CN2CCN(Cc3cccc(OC)c3OC)CC2)cc1,nt,nt,nt,nt,0.447µM*,nt
CCOC(=O)c1cccc(-n2cccc2/C=C2\NC(=O)N(CC(=O)O)C2=O)c1,i,-4.0%,i,?,?,2.9%
CCCC(=O)Nc1ccc(NC(=O)c2ccco2)c(OC)c1,i,-6.4%,i,-3.8%,24.8%,3.55µM*
CCc1cc2c3c(c1)C1(C(=O)N3C(C)(C)C=C2C)C(C#N)=C(N)Oc2[nH]c(=O)[nH]c(=O)c21 (centres undefined),?,4.11µM*,?,?,0.0%,7.4%
CCOc1ccccc1C1CC(=O)Nc2cc3c(cc21)OCCO3 (centres undefined),?,2.91µM*,0.461µM*,7.31µM*,-14.1%,3.0%
CC(Oc1cc(-c2ccccc2)cc2ccccc12)C(=O)N1CCOCC1 (centres undefined),6.51µM*,5.7%,?,15.5%,0.0%,-0.9%
N#Cc1ccc(Oc2cccc3cccnc23)c([N+](=O)[O-])c1,20.6µM*,11.9%,i,?,27.6%,-0.4%
CCCc1cc(CN2CCOCC2)c(O)c(CN2CCOCC2)c1O,?,?,i,14.6µM*,35.5µM*,-5.0%
NNc1nc2c(-c3cccc(C(F)(F)F)c3)nnn2c2ccccc12,?,3.66µM*,?,2.91µM*,5.5%,12.2%
COc1ccc(C(=O)/C(=C\c2ccc(Cl)cc2)c2nc3ccccc3o2)cc1,nt,nt,nt,nt,-19.7%,nt
CC1CCN(CCOc2ccc(Cl)c(Cl)c2)CC1,?,-0.5%,i,14.7%,?,4.9%
COc1cc(C(=O)NC2CCCC2)c(Br)c(OC)c1OC,i,0.8%,i,-0.8%,-1.2%,10.4%
O=C(NCCC1=CCCCC1)C1CCC(CNc2nc(=S)[nH]c3ccccc23)CC1 (centres undefined),20.6µM*,10.4%,?,25.9µM*,-2.5%,2.3%
COc1ccc(OCCSc2nnc(CCNC(=O)c3ccc(Cl)c(Cl)c3)n2C)cc1,i,1.5%,i,-22.7%,20.4%,0.6%[38.3 µM]
SMILES,KB-V1 MDR tox,SW480 rereplic,KB-3-1 cytotox,MCF10A rerep,12-LOX inh,PINK1 expr mod
CC(=O)Nc1ccc(Sc2ccc([N+](=O)[O-])o2)cc1,?,5.8µM*,i,1.84µM*,?,?
O=C(CCc1cc(Cl)no1)N(CCS(=O)(=O)N1CCOCC1)Cc1ccccn1,nt,nt,nt,nt,7.94µM*,nt
COc1ccc2c(c1)cc(C(=O)Nc1cccc(Cl)c1)n2C,nt,nt,nt,nt,-1.2%,nt
Cc1cc(CN2CCN(c3ccc(F)cc3)CC2)cs1,nt,nt,nt,nt,?,1.2%
Cn1c(=O)c2c(nc(Oc3ccc(F)cc3)n2Cc2ccccc2F)n(C)c1=O,nt,nt,nt,nt,25.8%,nt
CCN1C(=O)c2cccc3c(S(=O)(=O)NCCc4c[nH]c5ccccc45)ccc1c23,i,-2.2%,i,10.5%,-67.6%,0.7%
